Compounds without any hit were thinned out: in the full panel of roughly 79,000, 15% have a hit. The source made the active and inactive calls. No stated cut-off is given here; in the data, active means growth inhibition above about 70%; inactive means the rest.
Key:
[1] = NCI Yeast Anticancer Drug Screen. Data for the wt1 strain (AID 149);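 further: 0% = growth of vehicle-treated wt1 cultures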; conditions: S. cerevisiae wt1 strain (SPY 50644) growth inhibition, active compounds read high
Method in brief: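 Yeast wt1 strain exposed to compounds; growth inhibition measured relative to vehicle-treated controls.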

[2] = NCI Yeast Anticancer Drug Screen. Data for the mgt1 strain (AID 153); conditions: S. cerevisiae mgt1 mutant growth inhibition, active compounds read high
Method in brief: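 mgt1 strain exposed; growth vs vehicle control recorded as inhibition.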

[3] = NCI Yeast Anticancer Drug Screen. Data for the rad50 strain (AID 155);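 further: 0% = growth of vehicle-only cultures of the same strain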; conditions: S. cerevisiae rad50 strain growth inhibition, active compounds read high
Method in brief: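 Yeast carrying a defined DNA repair defect were exposed to test compounds, and growth was compared with vehicle-treated controls to give percent inhibition.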

[4] = NCI Yeast Anticancer Drug Screen. Data for the mec2-1 strain (AID 157); conditions: S. cerevisiae mec2-1 strain, active compounds read high
Method in brief: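 Vehicle-treated cultures served as reference for growth inhibition of compound-exposed mec2-1 yeast.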

[5] = NCI Yeast Anticancer Drug Screen. Data for the rad14 strain (AID 159);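 further: 0% = growth of vehicle-treated control cultures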; conditions: S. cerevisiae rad14 strain growth inhibition, active compounds read high
Method in brief: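 Yeast cells carrying a defined DNA-repair defect were exposed to compounds, and growth inhibition was calculated relative to vehicle-treated control cultures.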

[6] = NCI Yeast Anticancer Drug Screen. Data for the sgs1 mgt1 strain (AID 161);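 further: 0% = growth of cultures given vehicle only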; conditions: S. cerevisiae sgs1 mgt1 strain, active compounds read high
Method in brief: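 Inhibition of yeast growth, normalised to vehicle-treated controls, is reported for a strain bearing genetic alterations in DNA damage repair.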

[7] = NCI Yeast Anticancer Drug Screen. Data for the CLN2oe strain (AID 163);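 further: 0% = growth of vehicle-only control cultures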; conditions: S. cerevisiae CLN2oe strain, active compounds read high
Method in brief: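 Inhibition relative to vehicle-treated yeast is reported. Cells: strain with genetic alteration in cell-cycle control, grown with compound.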

[8] = NCI Yeast Anticancer Drug Screen. Data for the cln2 rad14 strain (AID 165);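 further: 0% = growth equal to vehicle treated cultures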; conditions: S. cerevisiae cln2 rad14 strain, active compounds read high
Method in brief: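 Each compound was tested on cln2 rad14 yeast. Inhibition of growth was calculated against vehicle-exposed controls.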

[9] = NCI Yeast Anticancer Drug Screen. Data for the bub3 strain (AID 167); conditions: S. cerevisiae bub3 mutant strain, active compounds read high
Method in brief: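 Compounds were applied to a genetically altered yeast strain carrying a cell-cycle control defect. Growth inhibition was scored against vehicle-treated controls.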

[10] = NCI Yeast Anticancer Drug Screen. Data for the wt2 strain (AID 169);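 further: 0% = growth of vehicle-treated yeast cultures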; conditions: S. cerevisiae wt2 strain growth inhibition, active compounds read high
Method in brief: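 Inhibition of yeast growth was determined after compound treatment, normalised to controls receiving only vehicle.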

[11] = NCI Yeast Anticancer Drug Screen. Data for the mlh1 strain (AID 171);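 further: 0% = growth of vehicle-treated control cultures of the same strain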; conditions: S. cerevisiae mlh1 strain growth inhibition, active compounds read high
Method in brief: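 Vehicle-normalised growth inhibition of a repair- or checkpoint-altered yeast strain following compound treatment.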

[12] = NCI Yeast Anticancer Drug Screen. Data for the sgs1 strain (AID 173);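 further: 0% = growth of vehicle-only control cultures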; conditions: S. cerevisiae sgs1 mutant, active compounds read high
Method in brief: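 Screen format: yeast with repair or checkpoint alterations, compound exposure, growth read relative to vehicle.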

[13] = NCI Yeast Anticancer Drug Screen. Data for the mlh1 rad18 strain (AID 175); conditions: S. cerevisiae mlh1 rad18 strain growth inhibition, active compounds read high
Method in brief: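 Vehicle-treated cultures served as the reference for growth inhibition in a yeast strain carrying DNA damage repair alterations exposed to each compound.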

[14] = NCI Yeast Anticancer Drug Screen. Data for the rad18 strain (AID 177); conditions: S. cerevisiae rad18 mutant growth inhibition, active compounds read high
Method in brief: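 Test articles were incubated with altered yeast defective in DNA damage repair. Results are given as inhibition of growth versus vehicle.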

[15] = at 5.0 µM (retest, dose inferred, filed as 0.5)
[16] = at 50.0 µM (retest, dose inferred, filed as 5.0)

Measured: growth inhibition

CCCCCc1c(CCCC)c(=O)[nH]c2cc(CNCC(OC)OC)ccc12
active: [1]; at 33.0 µM 98% | [1]; at 100.0 µM 94% | [2]; at 33.0 µM 98% | [2]; at 100.0 µM 94% | [3]; at 33.0 µM 98% | [3]; [16] 96% | [3]; at 50.0 µM 88.9% | [3]; at 100.0 µM 93% | [4]; at 33.0 µM 98% | [4]; [16] 98% | [4]; at 50.0 µM 91.3% | [4]; at 100.0 µM 95% | [5]; at 11.0 µM 89% | [5]; at 33.0 µM 98% | [5]; at 100.0 µM 93% | [6]; at 50.0 µM 91% | [7]; at 33.0 µM 98% | [7]; at 100.0 µM 94% | [8]; [16] 95% | [8]; at 50.0 µM 86.5% | [9]; at 33.0 µM 98% | [9]; [16] 97% | [9]; at 50.0 µM 91.2% | [9]; at 100.0 µM 94% | [10]; at 33.0 µM 98% | [10]; at 100.0 µM 94% | [11]; at 33.0 µM 98% | [11]; at 100.0 µM 95% | [12]; at 33.0 µM 99% | [12]; at 100.0 µM 95% | [13]; [16] 96% | [13]; at 50.0 µM 87% | [14]; at 33.0 µM 98% | [14]; at 100.0 µM 94%
inactive: [1]; at 1.2 µM 1% | [1]; at 3.7 µM 7% | [1]; at 11.0 µM 20% | [2]; at 1.2 µM -15% | [2]; at 3.7 µM -11% | [2]; at 11.0 µM 58% | [3]; at 1.2 µM 14% | [3]; at 3.7 µM 19% | [3]; [15] 8% | [3]; at 11.0 µM 52% | [4]; at 1.2 µM -9% | [4]; at 3.7 µM -9% | [4]; [15] -7% | [4]; at 11.0 µM 7% | [5]; at 1.2 µM -23% | [5]; at 3.7 µM 24% | [6]; [15] 8% | [6]; [16] 46% | [7]; at 1.2 µM 0% | [7]; at 3.7 µM 11% | [7]; at 11.0 µM 63% | [8]; [15] 26% | [9]; at 1.2 µM -6% | [9]; at 3.7 µM 4% | [9]; [15] 19% | [9]; at 11.0 µM 31% | [10]; at 1.2 µM 7% | [10]; at 3.7 µM 11% | [10]; at 11.0 µM 28% | [11]; at 1.2 µM -5% | [11]; at 3.7 µM 13% | [11]; at 11.0 µM 52% | [12]; at 1.2 µM 10% | [12]; at 3.7 µM 23% | [12]; at 11.0 µM 69% | [13]; [15] 50% | [14]; at 1.2 µM 10% | [14]; at 3.7 µM 19% | [14]; at 11.0 µM 14%
